Sampled rows, rich in hits. Any-hit rate of the full collection: about 2.9%.
EBV LMP1 NFkB: Epstein-Barr LMP1 NF-kappaB reporter inhibition; 350,000 tested, 0.69% active; AID 504558; inhibition, % at 12.5 µM; LMP1-induced NF-kappaB luciferase reporter cells, luminescence; in the data active means inhibition above about 41%
TRPM1 prom inh: inhibitors of MITF-driven TRPM1 promoter in melanoma cells; SK-MEL-5 TRPM1 promoter luciferase, 24 h; inhibition, % at 12.5 µM; 330,000 tested, 0.83% active; AID 488899;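 active means mean inhibition across replicates of 60% or more, whatever share of single replicates reaches that level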
Shn3 inh set2: inhibitors of Schnurri-3 3'UTR reporter in osteoblasts. Clone20 osteoblast Shn3 3'UTR firefly luciferase, 24 h. inhibition, % at 12.5 µM. 360,000 tested, 0.52% active;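 active means mean inhibition of at least 75% with every replicate also reaching 75%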
CF NFkB inh: blocks PAF-induced NF-kB reporter in cystic fibrosis cells. KKLEB NF-kB-GFP reporter, GFP fluorescence overnight. inhibition, % at 5 µM. 360,000 tested, 0.86% active. AID 588850;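 active means at least 50% inhibition at 5 µM, scaled per plate between neutral and stimulator controls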;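 further: PAF is a Pseudomonas aeruginosa culture filtrate used as stimulus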
Peg3 promoter: inhibitors of Peg3 promoter; inhibition, % at 20 µM; HeLa PEG-Prom luciferase reporter, luminescence, overnight; 360,000 tested, 1.7% active; AID 588405;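 active means inhibition of at least 50% at 20 µM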
KKLEB cytotox: counter-screen for CF NF-kB inhibitors: cytotoxicity | activity change (cytotoxicity), % at 5 µM | AID 602141 | KKLEB CF airway cells viability, ATPlite luminescence, overnight; stronger effect = lower value; cells stimulated with P. aeruginosa culture filtrate | 360,000 tested, 0.36% active;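 active means corrected activity change at or below -50% at 5 µM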
Each line names hits and unclear results; the compound was inactive in the other large screens.

Cc1ccc(S(=O)(=O)N2C[C@H]3C(=O)C[C@@H](c4ccccc4)N(S(=O)(=O)c4ccc(C)cc4)[C@H]3C[C@H]2c2cccs2)cc1	none (no result: EBV LMP1 NFkB, TRPM1 prom inh)
CC1(C(=O)NCc2cccc(Cl)c2)Cc2c(-c3cccc(C(N)=O)c3)ccnc2O1 (centres undefined)	none (no result: EBV LMP1 NFkB, TRPM1 prom inh)
COc1cccc(-c2cc(CNC(=O)[C@H]3O[C@@H](n4ccc(=O)[nH]c4=O)[C@H](O)[C@@H]3O)no2)c1	none (no result: EBV LMP1 NFkB, TRPM1 prom inh)
CC12CCC(=O)C=C1CCC1C2CCC2(C)C1CCC2(O)C(=O)CO (centres undefined)	none
Cn1nnnc1Sc1ncnc2scc(-c3ccc(-c4ccccc4)cc3)c12	CF NFkB inh 88, Peg3 promoter 101, KKLEB cytotox -63
N#C/C(=C(/O)c1ccc([N+](=O)[O-])o1)c1nc2ccccc2[nH]1	TRPM1 prom inh 87, CF NFkB inh 94, Peg3 promoter 77
Fc1cc(F)c(F)c(SCCc2ccncc2)c1F	Shn3 inh set2 87
O=C(CCCc1ccccc1)c1ccc2c(c1)OCCO2	EBV LMP1 NFkB 61, TRPM1 prom inh 77, Peg3 promoter 87, KKLEB cytotox -57
CCSc1ccc2c(c1)N(CCCN1CCN(C)CC1)c1ccccc1S2	Peg3 promoter 57.3
COc1ccc(NC(=O)CN(C)C(=O)c2cccc(S(=O)(=O)N3CCN(Cc4ccccc4)CC3)c2)cc1	none
COc1ccc(/C=C/C(=O)c2ccc(C(=O)/C=C/c3ccc(OC)c(OC)c3)cc2)cc1OC	Shn3 inh set2 87
CCN1/C(=C/C(C)=C/c2sc3ccccc3[n+]2CC)Sc2ccccc21	TRPM1 prom inh 103, Shn3 inh set2 88, Peg3 promoter 104
Cn1nnnc1Sc1ncnc2scc(-c3cccc(C(F)(F)F)c3)c12	TRPM1 prom inh 75, CF NFkB inh 71, Peg3 promoter 95, KKLEB cytotox -52
CCc1ccccc1NC(=O)CN(C)C(=O)COC(=O)c1c(Cl)cccc1Cl	none
CC(=O)Nc1ccc(NC(=O)Cc2ccc(S(=O)(=O)N3CCCCC3)cc2)cc1	none
COc1ccc(Cl)cc1-c1noc([C@@H]2O[C@H](CO)[C@H](O)[C@H](O)[C@H]2O)n1	none (no result: EBV LMP1 NFkB, TRPM1 prom inh)
COc1cccc(-c2cc3nc(-c4ccccc4)cc(N4CCN(C(=O)c5ccoc5)CC4)n3n2)c1	Peg3 promoter 72 (no result: TRPM1 prom inh)
Cc1cc2nc(-c3ccccc3)c(CC(C)(C)C)n2c(C)c1Br	none (no result: EBV LMP1 NFkB, TRPM1 prom inh)
Cn1nc(C2CC2)cc1NC(=O)C1(C)CCN1C(=O)c1ccccc1CCc1ccccc1 (centres undefined)	none (no result: EBV LMP1 NFkB, TRPM1 prom inh)
c1ccc(CNCCCNCCCCNCCCNCc2ccccc2)cc1	Peg3 promoter 110.1
N=c1n(CC(=O)c2cccc([N+](=O)[O-])c2)c2ccccc2n1Cc1ccccc1	Peg3 promoter 58
Nc1ccccc1SC(CC(=O)c1ccccc1)c1ccccc1 (centres undefined)	none (no result: TRPM1 prom inh)
O=C(CCCN1C(=O)/C(=C/c2cccs2)SC1=S)Nc1cccnc1	none
COc1cccc(NC(=O)c2ccccc2)c1	none
COc1ccc(/C=C2\SC(N)=NC2=O)cc1	none
CC(=O)O[C@@H]1C[C@H]2C(C)=C[C@H]3OC(=O)[C@@H](C)[C@H]3C[C@H]2[C@]1(C)O	none
O=C(CCCN1C(=O)/C(=C\c2cccc(Br)c2)SC1=S)Nc1cccnc1	Peg3 promoter 96
Cc1ccc(NC(=O)c2cc3ccccc3oc2=N)cc1	EBV LMP1 NFkB 50
CC(=O)NC(c1cc(Cl)c2cccnc2c1O)C(C)C (centres undefined)	Shn3 inh set2 86
Cc1cccc(CN2C(=O)/C(=C\c3ccc(C(=O)NCCCN4CCN(C)CC4)cc3)Oc3ccccc32)c1	TRPM1 prom inh 94, Peg3 promoter 87
Cc1ccc(NC(=O)c2cc(C)n(-c3ccccc3)c2C)cc1	KKLEB cytotox -73
CCOc1ccc(S(=O)(=O)N2CCC(C(=O)NCCc3ccc(S(N)(=O)=O)cc3)CC2)cc1	EBV LMP1 NFkB 49
CCOC(=O)C(C)(C)N(Cc1ccc(C)cc1)S(=O)(=O)c1ccc(Cl)c([N+](=O)[O-])c1	TRPM1 prom inh 91, Peg3 promoter 105
COc1ccc(C2C(O)C(c3c[nH]c4ccccc34)=NN2C(=O)CCl)cc1 (centres undefined)	TRPM1 prom inh 98.4, Shn3 inh set2 95.8, CF NFkB inh 97.8, Peg3 promoter 116.6, KKLEB cytotox -88.9
Fc1cccc(F)c1/C=N/Nc1ccccn1	none
CCCC(=O)Nc1nc2c(s1)COc1ccccc1-2	none
CC(=O)N(C)C[C@H]1Oc2ncc(Br)cc2C(=O)N([C@H](C)CO)C[C@@H]1C	none (no result: TRPM1 prom inh)
CCCc1ccc(Oc2c(-c3ccc(O)c(C)c3O)n[nH]c2C)cc1	none
CSc1ccccc1OCc1cc(C(=O)N2CCC[C@H]2C(N)=O)no1	EBV LMP1 NFkB 63
CC(=O)N(C1CC(C)C(C#N)(C#N)C1(C#N)C#N)N(C)C (centres undefined)	TRPM1 prom inh 86.2, Shn3 inh set2 93.2, Peg3 promoter 102.0
COc1ccc(N2C(=O)C3CC(C)=C(C)CC3C2=O)c(OC)c1 (centres undefined)	none
Cc1ccc(C(=O)NCCc2ccccc2)cc1	EBV LMP1 NFkB 57
O=C(CSc1n[nH]c(=O)n1C1CC1)Nc1cc(Cl)ccc1Oc1ccccc1	Peg3 promoter 50
Cc1cccnc1C(c1ccc(F)cc1)N(C)C(=O)C1CCN(CCOc2ccc(Cl)cc2Cl)CC1 (centres undefined)	Peg3 promoter 98.0 (no result: EBV LMP1 NFkB, TRPM1 prom inh)
CN1C(=O)/C(=C\c2cc(N=Nc3ccccc3)ccc2O)SC1=S	CF NFkB inh 50
CCc1ccc2c(c1)C1(NN=C(c3cccc4ccccc34)S1)C(=O)N2 (centres undefined)	Peg3 promoter 51
COc1cccc(CN(C)C(=O)c2cccc(S(=O)(=O)N3CCN(c4ccccc4)CC3)c2)c1	Shn3 inh set2 85.4 (no result: TRPM1 prom inh)
COc1ccc(C2c3ccc4ccccc4c3Oc3ncn(CCN4CCOCC4)c(=N)c32)cc1 (centres undefined)	TRPM1 prom inh 77, Peg3 promoter 102
Cc1cc(C(O)c2ncc(-c3ccccc3)[nH]2)ccc1F (centres undefined)	none (no result: EBV LMP1 NFkB, TRPM1 prom inh)
Cc1ccc(Nc2nc(NCCO)c3ccccc3n2)cc1C	Peg3 promoter 54
N#CC1C=Cc2c(ccc3ccccc23)N1C(=O)c1ccccc1 (centres undefined)	TRPM1 prom inh 65
CN(C)CCCNc1nc2cc(-c3cccc(Cl)c3)sc2c(=O)n1C	Peg3 promoter 91 (no result: EBV LMP1 NFkB, TRPM1 prom inh)
COc1ccc(NC(=O)C2(C)Cc3c(-c4ccc5c(c4)OCO5)ccnc3O2)cn1 (centres undefined)	none (no result: EBV LMP1 NFkB, TRPM1 prom inh)
CC(C)CN1C(=O)C(=O)N(CC(=O)NCCCc2ccccc2)C1=O	none (no result: TRPM1 prom inh)
CCN1CCCC1CNC(=O)c1ccc2c(c1)NC(=O)/C(=C\c1ccccc1Cl)S2 (centres undefined)	none (no result: TRPM1 prom inh)
COCCN(Cc1ccccc1)C(=O)c1ccc(C(=O)c2ccccc2)cc1	none
CCCCNc1c(-c2ccc(OC)c(SC3CCCCC3)c2)nc2cc(C)ccn12	Peg3 promoter 56
C=CCNC(=O)/C(C#N)=C\c1cc(Cl)c(O)c(OCC)c1	none
COc1ccc(-c2cc(=O)oc3cc(OCC(C)=O)ccc23)cc1	none
COc1ccc(C(NC(=O)C2CCN(CCOc3ccc(Cl)cc3Cl)CC2)c2ccccn2)cc1 (centres undefined)	none (no result: EBV LMP1 NFkB, TRPM1 prom inh)

High-throughput results deposited in PubChem by several laboratories.
